Source: the supplement of paper PMC8387472
Structures can show the parent of a compound that is named as a salt. ± gives the standard deviation of the averaged measurements.

The compounds below were run on mESC LDLR-Dup GFP reporter (SpCas9 MH-deletion repair) (assay: fraction of GFP+ cells relative to DMSO control (fold change); higher = more MH-deletion repair to in-frame LDLR (or more editing)). Conditions: 2 µM; 7 days post-transfection.

Structure (SMILES)	fraction of GFP+ cells
C#Cc1cccc(Nc2ncnc3cc(OC)c(OCCCCCCC(=O)NO)cc23)c1	0.66 ± 0.054
CC(C)(Oc1ccc(C(=O)c2ccc(Cl)cc2)cc1)C(=O)O [Fenofibric acid]	2.08 ± 0.55
C[C@@H](N)[C@H]1CC[C@H](C(=O)Nc2ccncc2)CC1	1.31 ± 0.91
O=c1[nH]c(=O)n(C2CC(O)C(CO)O2)cc1Br (centres undefined) [Bromodeoxyuridine (BrdU)]	1.79 ± 0.2
CN(C)c1ccc(-c2nc3ncc(Cl)c(N4CCN(CC(=O)Nc5nccs5)CC4)c3[nH]2)cc1	0.872 ± 0.39
COc1c(O)cc(O)c2c(=O)cc(-c3ccccc3)oc12 [Wogonin]	0.728 ± 0.15
Cn1nnc2c(C(N)=O)ncn2c1=O [Temozolomide]	0.998 ± 0.33
CN(C)C(=O)c1cc2cnc(Nc3ccc(N4CCNCC4)cn3)nc2n1C1CCCC1 [Ribociclib (LEE011)]	1.04 ± 0.21
N#Cc1ccc2ncnc(NCCc3ccccc3)c2c1 [Senexin A]	0.863 ± 0.11
Cn1cc(-c2ccc3c(c2)CCN3C(=O)Cc2cccc(C(F)(F)F)c2)c2c(N)ncnc21	0.644 ± 0.25
O=NN(CCCl)C(=O)NC1CCCCC1 [Lomustine]	1.11 ± 0.11
NC(=O)c1ccccc1 [Benzamide]	1.01 ± 0.07
CC(C)OC(=O)[C@H](C)N[P@](=O)(OC[C@H]1O[C@@H](n2ccc(=O)[nH]c2=O)[C@](C)(F)[C@@H]1O)Oc1ccccc1 [Sofosbuvir (PSI-7977, GS-7977)]	1.03 ± 0.4
C/C(=C\C(=O)OCCCCCCCCC(=O)O)C[C@@H]1OC[C@H](C[C@@H]2O[C@H]2[C@@H](C)[C@H](C)O)[C@@H](O)[C@H]1O [Mupirocin]	1.12 ± 0.3
NC(=O)c1ncn([C@@H]2O[C@H](CO)[C@@H](O)[C@H]2O)c1O [Mizoribine]	1.05 ± 0.12
COCCCc1sc(-c2ccccc2)nc1C(=O)Nc1ccccc1-c1nc2cc(CN3CCCC3)cnc2s1	1.15 ± 0.33
CN1CCCC(n2nc(Cc3ccc(Cl)cc3)c3ccccc3c2=O)CC1 (centres undefined) [Azelastine HCl]	0.868 ± 0.11
CS(=O)(=O)c1ccc(-c2cnc(N)c(C(=O)Nc3ccccc3)n2)cc1	0.582 ± 0.061
Cc1cnc(NC(=O)Nc2cc(Br)c(C)cc2OC[C@@H]2CNCCO2)cn1	1.14 ± 0.08
COc1ccc(Cn2ccc3ccc(C(=O)NO)cc32)cc1	0.5 ± 0.072

Structure (SMILES)	fraction of GFP+ cells
O=c1cc(-c2cccc3c2Sc2ccccc2S3)oc(N2CCOCC2)c1	0.661 ± 0.19
O=c1c(O)c(-c2ccc(O)c(O)c2)oc2cc(O)cc(O)c12 [Quercetin]	1.4 ± 0.93
COc1ccc(-c2nc(-c3cc(C(F)(F)F)cc(C(F)(F)F)c3)n(Cc3ccc(C(N)=O)cc3)c2-c2ccc(OC)cc2)cc1 [Apoptozole]	1.14 ± 0.37
O=C(NCCN1CCOCC1)Nc1ccc(C(=O)/C=C/c2cccc(N3CCOCC3)n2)cc1	1.18 ± 0.16
COc1cccc2oc(-c3ccccc3)cc(=O)c12 [5-methoxyflavone]	0.869 ± 0.26
O=C(O)c1cn(C2CC2)c2cc(N3CCNCC3)c(F)cc2c1=O [Ciprofloxacin]	1.01 ± 0.28
CC1(C)CCC2=C(O1)c1ccccc1C(=O)C2=O [Beta-Lapachone]	0.973 ± 0.027
NC[C@@](O)(c1ccc(Cl)cc1)c1ccc(-c2cn[nH]c2)cc1	1.33 ± 0.93
Nc1[nH]cnc2ncnc1-2 [Adenine HCl]	1.31 ± 0.32
O=c1c(-c2ccc(O)cc2)coc2cc(O)ccc12 [Daidzein]	0.115 ± 0.039
CCc1c(Cl)c(O)c(Cl)c(O)c1C(=O)O[C@H]1[C@H](O)[C@H](OC)[C@H](OC/C2=C\C=C\C[C@H](O)/C(C)=C/[C@H](CC)[C@@H](O[C@@H]3OC(C)(C)[C@@H](OC(=O)C(C)C)[C@H](O)[C@@H]3O)/C(C)=C/C(C)=C/C[C@@H]([C@@H](C)O)OC2=O)O[C@@H]1C [Fidaxomicin]	2.81 ± 0.44
C=CCc1ccc(O)c(-c2cc(CC=C)ccc2O)c1 [Magnolol]	0.713 ± 0.084
O=C(O)c1cc(I)ccc1NC(=O)[C@H](Cc1ccccc1)NCc1ccccc1	1.89 ± 0.36
O=c1[nH]c(=O)n(C2CCCO2)cc1F (centres undefined)	1.06 ± 0.28
O=CN1CC/C(=C/c2ccc3c(c2)OCO3)C1=O	0.833 ± 0.28
CCOC(=O)Nc1ccc(NCc2ccc(F)cc2)nc1N [Flupirtine maleate]	0.989 ± 0.52
O=S(=O)(N=Cc1c(O)ccc2ccccc12)c1cccs1	1.15 ± 0.65
CC1=C(C(=O)Nc2ccc3[nH]ncc3c2)C(c2ccc(F)cc2)NC(=O)N1 (centres undefined)	1.53 ± 0.42
O=C(O)C(Cc1ccccc1[N+](=O)[O-])=NNc1nc(-c2ccc(Cl)c(Cl)c2)cs1 (mixture of isomers)	1.15 ± 0.48
